Most compounds without a hit are left out; they make up all but 0.63% or so of the library.
ASM inhibitor = blocks human secretory acid sphingomyelinase. P17405. placental ASM, HMU-PC fluorogenic substrate, 60 min. Potency, µM (titrated, usually from 57.5 µM), inactives show at the highest dose activity change, negative = inhibition, hits mostly inhibitors. 340,000 compounds, 0.006% hits. AID 504937; active means well fitted inhibition curve with a large enough effect; inconclusive means small, poorly fitted or top-dose-only effect; inactive means no such curve, though single readings can be large or run the other way; further: potency means the concentration at half of the fitted maximal effect
Target sequence (P17405 47-631 limits assumed): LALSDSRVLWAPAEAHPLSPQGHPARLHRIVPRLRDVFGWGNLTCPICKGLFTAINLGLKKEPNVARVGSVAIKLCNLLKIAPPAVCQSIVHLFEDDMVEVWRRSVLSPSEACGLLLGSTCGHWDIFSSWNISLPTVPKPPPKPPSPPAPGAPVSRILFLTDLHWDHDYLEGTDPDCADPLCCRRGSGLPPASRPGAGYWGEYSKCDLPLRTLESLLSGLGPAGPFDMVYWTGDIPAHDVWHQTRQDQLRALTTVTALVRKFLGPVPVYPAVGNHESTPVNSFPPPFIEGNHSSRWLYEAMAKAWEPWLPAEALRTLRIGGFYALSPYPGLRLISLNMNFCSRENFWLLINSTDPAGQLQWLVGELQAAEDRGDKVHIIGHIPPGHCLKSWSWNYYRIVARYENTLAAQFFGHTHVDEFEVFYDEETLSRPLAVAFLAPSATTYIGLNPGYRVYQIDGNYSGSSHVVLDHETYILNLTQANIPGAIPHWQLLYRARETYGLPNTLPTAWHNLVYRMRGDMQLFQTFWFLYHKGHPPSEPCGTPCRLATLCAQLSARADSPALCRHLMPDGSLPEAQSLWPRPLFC
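Steps: dispense placental human ASM, pin compound, wait 10 min at room temperature, add HMU-PC0 substrate at 9 uM final, incubate 60 min at 37 °C, add stop solution raising pH to 10, read fluorescence.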
gsp antag = gsp mutant antagonism; gsp-mutant cells, cAMP HTRF, 30 min; 340,000 compounds, 0.4% hits; Potency, µM (doses to about 76.9 µM), for the others: top-dose activity change, negative = inhibition, actives largely listed as inhibitors; AID 624288; calls by dose curve; cell line not stated here;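 further: intracellular cAMP measured with PDE inhibitor Ro 20-1724 present during compound exposure; potency means the concentration at half of the fitted maximal effect; on the % scale 0 is the no-effect control and ±100 the full control effect; nearly all actives have a fitted effect of over 65% in size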
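Cells in G418 medium, seeded 16-24 h, 37C; buffer exchange to DPBS + 1 mM CaCl2, 0.5 mM MgCl2, 0.05% BSA; cpds in DMSO + […] (300 uM stock), 30 min 37C; HTRF cAMP detection.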
gsp agonist = gsp mutant agonism | gsp mutant cells, cAMP HTRF, 30 min | Potency, µM (highest dose often 76.9 µM), inactives show at the highest dose activation (cAMP increase), most hits filed as activators | 340,000 compounds, 0.13% hits; active means well fitted activation curve with a large enough effect; inconclusive means small, poorly fitted or top-dose-only effect, or another doubt; inactive means no such curve, though single readings can be large or run the other way; cell line not stated here;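 further: phosphodiesterase inhibitor Ro 20-1724 added with compounds to block cAMP breakdown; potency means the concentration at half of the fitted maximal effect; nearly all actives have a fitted effect of over 60% in size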
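Cells in DMEM/10% FBS with G418 were pretreated with compounds in DMSO plus […] (300 uM stock) for 30 min at 37C. cAMP was measured by HTRF (cAMP-d2 plus anti-cAMP antibody-K) after 30 min at room temperature.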
TSHR antag = antagonists of human thyroid stimulating hormone receptor | TSHR-expressing cells, TSH-stimulated cAMP HTRF, 2 h; hits give low values | activity change, negative = inhibition, % at 11.5 µM | 330,000 compounds, 0.2% hits;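 active means activity change below a set negative limit, meaning inhibition stronger than a set level, cut at about -70% in these data; inconclusive means activity change between two set negative limits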; further: on the % scale 0 is the no-effect control and ±100 the full control effect
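Cell-based HTRF cAMP assay; TSHR cells + compound, TSH EC80 (4nM final), 2 h, 37 deg C. Lysis with anti-cAMP cryptate and cAMP-d2, 30 min RT, read 665/620 nm.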
* = called active by the depositor; i = inactive; ? = inconclusive; / = no result given; [ ] = remark or other dose.

SMILES	ASM inhibitor	gsp antag	gsp agonist	TSHR antag
O=C(O)CC1S/C(=N/N=C2CCCCC2)N(c2ccccc2)C1=O (stereo unspecified)	1%	10%	6%	1
COC(=O)c1sc(-c2cccs2)cc1NC(=O)/C=C/C(=O)O	15%	22µM*	?	-24
CC(c1ccco1)N(C(=O)CSc1ccc(Br)cc1)c1ccccn1 (stereo unspecified)	-1%	35µM*	-6%	-20
COc1cc(/C=C2\Oc3cc(O)ccc3C2=O)ccc1O	-12%	-7%	28µM*	-6
COc1ccccc1/C=C/C(=O)c1ccccc1	-1%	-8%	16%	-11
CCOC(=O)c1ccc(NC(=O)COc2cc3oc(=O)c(CC(C)O)c(C)c3cc2Cl)cc1 (stereo unspecified)	-1%	4%	-2%	-2
CC(=O)Oc1c(C)cc(Cl)cc1C(=O)Nc1ccc([N+](=O)[O-])cc1Cl	1%	3.5µM*	-26%	-82*
Oc1ccc(COC2CCCC2)c2cccnc12	/	/	/	-6
COC(=O)C1CCCN1S(=O)(=O)c1ccc2ccccc2c1 (stereo unspecified)	-6%	-43%	-8%	-78*
COCCN(C(=O)CSc1nnc(-c2ccncc2)n1C)c1c(N)n(CC(C)C)c(=O)[nH]c1=O	1%	7%	-26%	/
Cc1nn(CC(=O)Nc2cccc(Cl)c2)c(=O)c2cc(-c3ccccc3)nn12	4%	22%	1%	-6
CCOc1ccc(/C=N/NC(=O)Cc2ccccc2)cc1CN1CC2CC(C1)c1cccc(=O)n1C2 (stereo unspecified)	1%	35µM*	/	-10
Cc1ccc(Cl)cc1NC1=C/C(=N\S(=O)(=O)c2cccs2)c2ccccc2C1=O	-7%	-2%	-4%	-76*
COc1cc2c(cc1OC)CN(CC(=O)NC(=O)NC1CCCCC1)CC2	7%	-51%	16%[15.4 µM]	28
Cc1ccc(C(=O)Nn2cnnc2)cc1	1%	-1%	-18%	0
CCCn1nc([N+](=O)[O-])c(C(C#N)c2nc3ccccc3o2)c(Cl)c1=O (stereo unspecified)	2%	?	-43%	-76*
CN(Cc1ccccc1Cl)C(=O)c1cc2ccccc2o1	-2%	-23%	-19%	-102*
O=C1c2ccccc2NC(c2cnc3ccccc3n2)N1O (stereo unspecified)	3%	-11%	22µM*	-7
CCOC(=O)c1cnc2ccc(OCC)cc2c1NCc1ccccc1	479%	14µM*	24%	-12
COC(=O)C(C)Sc1ccc2nnc(-c3ccccc3)n2n1 (stereo unspecified)	-6%	1%	10µM*	-2
CCOc1ccnc2c1c(=O)n(Cc1cc(OC)cc(OC)c1)c(=O)n2C	0%	8%	-14%	-140*
CCOc1ccccc1OCC(=O)OCC(=O)c1c(N)n(CC(C)C)c(=O)n(C)c1=O	3%	35µM*	-2%	-14
COCC(=O)Nc1ncc(S(=O)(=O)c2ccc([N+](=O)[O-])cc2)s1	-4%	0%	6%[15.4 µM]	-4
O=C(NCCOC(=O)c1ccc([N+](=O)[O-])cc1)c1cccnc1	3%	2%	18µM*	0
Cc1ccc(C(=O)NCCSc2c(C)[nH]c3ccccc23)cc1[N+](=O)[O-]	-13%	35µM*	-39%	-4
SMILES	ASM inhibitor	gsp antag	gsp agonist	TSHR antag
Cc1cc(C)c(NC(=O)C2CCCO2)c(C)c1 (stereo unspecified)	1%	21%	3%[15.4 µM]	/
COc1ccc(N2CCN(C(=O)c3cc(-c4cc(OC)ccc4OC)nc4ccccc34)CC2)cc1	-10%	?	-59%	-17
O=C(Cc1ccccc1)NNc1c2ccccc2nc2ccccc12	-2%	-17%	19%	-11
Cc1cc(OCCSc2nnc(-c3cccs3)n2C)ccc1Cl	-2%	35µM*	1%	-32
Nc1ccc2c(c1)C(=O)C(=O)c1ccccc1-2	-9%	?	29%	-79*
COc1ccc(NC(=O)COC(=O)c2ccc(OC)c(S(=O)(=O)N3CCCC3)c2)cc1OC	-2%	5%	-25%	14
CCOC(=O)C1CCCN(C(=O)c2ccc3c(c2)N(Cc2ccccc2)C(=O)c2ccccc2S3=O)C1 (stereo unspecified)	3%	8.9µM*	-3%[15.4 µM]	-35
CCOc1ccc(Cl)cc1CNCCCSc1nc(C)cc(C)n1	4%	6%	7%	-3
COc1ccc(Cn2nnnc2C(C(C)C)N2CCN(c3ccccc3OC)CC2)cc1 (stereo unspecified)	-8%	-7%	?	-86*
Cc1ccc(C(=O)C2=C(O)C(=O)N(c3ncccn3)C2c2ccc(F)cc2)o1 (stereo unspecified)	5%	20%	46%[15.4 µM]	4
O=C(O)c1ccc(N=Nc2c(O)[nH]c3ccccc23)cc1	-14%	28µM*	?	26
CCc1noc(C)c1C(=O)OCC(=O)Nc1nc(-c2ccc(F)c(F)c2)cs1	1%	40µM*	8%	?
CCOc1ccc(C(=O)N2CCN(S(=O)(=O)c3cccs3)CC2)c(OCC)c1	-2%	-10%	1%	27
Cc1cc(C)nc(N/C(=N\S(=O)(=O)Cc2ccccc2)Nc2ccc(F)c(Cl)c2)n1	-5%	2%	-78%	-8
CC(N)=NCCCC[C@@H](N)C(=O)O	/	/	/	-18
Cc1ccc(C)c(NC(=O)CN(C)C(=O)COc2cccc3c2OC(C)(C)C3)c1	0%	-10%	1%[15.4 µM]	2
O=C(NC1CC1)C1CCN(C2CCN(C(=O)c3c(F)cccc3Cl)CC2)CC1	18%	-5%	34%	2
COc1ccc(N(C)S(=O)(=O)c2ccc3c(c2)CCN3C(=O)C2CC2)c(OC)c1	2%	28µM*	-33%	15
COc1ccccc1CN(C)C(=O)c1cc(-c2cccs2)nc2ccccc12	17%	40µM*	17%	30
Cn1c(C(=O)NCC2CCCO2)cc2c(=O)n3ccccc3nc21 (stereo unspecified)	i	5%	13µM*	15
Cc1cccc(OCC(=O)NNc2c3ccccc3nc3ccccc23)c1	-2%	22µM*	-5%	-3
COc1cc(/C=C/C(=O)O[C@H]2[C@H](O[C@@H]3O[C@@H](C)[C@H](O)[C@@H](O)[C@H]3O)[C@@H](O)[C@H](OCCc3ccc(O)c(OC)c3)O[C@@H]2CO)ccc1O	40%	8%	/	8
CCN(CC)CCCNC(=O)c1oc2ccc(S(=O)(=O)N3CC(C)CC(C)C3)cc2c1C (stereo unspecified)	-1%	1%	-25%	10
CC(=O)c1c(C)[nH]c(C(=O)COc2cc(C)ccc2C(C)C)c1C	-7%	11µM*	-32%	?
CCn1c(=O)n(CC)c2cc(N3CCCC3)c(NC(=O)c3ccc(F)cc3)cc21	5%	?	-18%	9
CC(=O)OCCNc1cc(Sc2nc3ccccc3[nH]2)c2nonc2c1[N+](=O)[O-]	-7%	?	?	-88*
S=c1[nH]nc(C2CCCCC2)n1/N=C/c1ccccc1Cl	-4%	40µM*	27%[15.4 µM]	-8
COc1ccc(OC)c(NC(=O)COC(=O)[C@H](Cc2ccccc2)NC(=O)c2ccco2)c1	-6%	?	-23%	-9
c1ccc(Cn2c(-c3ccccc3)nc3nc4ccccc4nc32)cc1	48%	-17%	27%	-6
